Measurements published in PubChem BioAssay (NCI).
This is part of a sample that, as a whole, favours compounds with a hit. Of some 83,000 tested, about 20% had one in any assay.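 Plates (96-well) were seeded with cells, treated with compound at one concentration, and incubated for 48 hours before percent growth was determined.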 Values without a mark were called inactive. Active and inactive are the calls of the source. How the source made its calls: active means growth percent below 10; inactive means the rest.

What was measured:
Test in all cases: NCI-60 one-dose screen, 48 h (100 = growth as untreated, 0 = no growth, -100 = all killed)
NCI-H23 lung = settings: 10 µM unless noted
NCI-H226 lung = settings: 10 µM unless noted
NCI-H322M lung = settings: 10 µM unless noted
HOP-62 NSCLC = settings: 10 µM unless noted
NCI-H460 lung = settings: 10 µM unless noted
HOP-92 NSCLC = settings: 10 µM unless noted
NCI-H522 lung = settings: 10 µM unless noted
A549/ATCC NSCLC = settings: 10 µM unless noted
786-0 renal = settings: 10 µM unless noted
COLO 205 colon = settings: 10 µM unless noted
DU-145 prostate = settings: 10 µM unless noted
K-562 leukemia = settings: 10 µM unless noted
MALME-3M melanoma = settings: 10 µM unless noted
MDA-MB-231 breast = settings: 10 µM unless noted
RXF 393 renal = settings: 10 µM unless noted
SF-268 CNS = settings: 10 µM unless noted
SF-295 CNS = settings: 10 µM unless noted
SF-539 CNS = settings: 10 µM unless noted
UACC-257 melanoma = settings: 10 µM
M14 melanoma = settings: 10 µM unless noted

| SMILES | growth (NCI-H23 lung) | growth (NCI-H226 lung) | growth (NCI-H322M lung) | growth (HOP-62 NSCLC) | growth (NCI-H460 lung) | growth (HOP-92 NSCLC) | growth (NCI-H522 lung) | growth (A549/ATCC NSCLC) | growth (786-0 renal) | growth (COLO 205 colon) | growth (DU-145 prostate) | growth (K-562 leukemia) | growth (MALME-3M melanoma) | growth (MDA-MB-231 breast) | growth (RXF 393 renal) | growth (SF-268 CNS) | growth (SF-295 CNS) | growth (SF-539 CNS) | growth (UACC-257 melanoma) | growth (M14 melanoma) |
| --- | --- | --- | --- | --- | --- | --- | --- | --- | --- | --- | --- | --- | --- | --- | --- | --- | --- | --- | --- | --- |
| Nc1c(C(=O)Nc2ccccc2)sc2nc3c(cc12)CCCCC3 | 36.6% | 27.3% | 21.3% | 7.61% (active) | 6.63% (active) | -4.43% (active) | 30.2% | 18.4% | 15.7% | 9.29% (active) | 4.69% (active) | 14.8% | -5.3% (active) | 22.2% | -5.96% (active) | 30.5% | -4.71% (active) | 7.96% (active) | 41.5% | 6.74% (active) |
| Cc1cc2c(c(=O)o1)C(c1ccc(OC(=O)N3CCOCC3)cc1)C(C#N)=C(N)O2 (stereo not given) | 97.4% | 104% | 93.1% | 89.6% | 107% | 113% | 98.9% | 100% | 99.2% | 118% | 112% | 98.6% | 126% | 116% | 114% | 114% | 100% | 96.5% | 98.2% | 110% |
| COc1ccc(-c2nc3sccn3c2-c2ccnc(NCCCNS(=O)(=O)c3ccc4ccccc4c3)n2)cc1 | 64.3% | 62% | 93.1% | 134% | 75.9% | 104% | 62.4% | 76.1% | 67.6% | 57.6% | 62.1% | 34.6% | 80.8% | 53.7% | 76.9% | 63.5% | 61% | 71.7% | 82.8% | 56.5% |
| C=CCN=C1NC(=O)/C(=C/c2cc(C(C)(C)C)c(O)c(C(C)(C)C)c2)S1 | 90.2% | 97.7% | 87.9% | 77.2% | 72.8% | 82.2% | 44.5% | 63.4% | 66.1% | 81.3% | 84% | 30.8% | 75.4% | 86.8% | 62.4% | 82% | 69.3% | 87.6% | 93% | 52.4% |
| COc1ccc([N+](=O)[O-])c(/C=C/C(=O)c2ccccn2)c1 | 91.3% | 84.2% | 83.4% | 78.5% | 89.4% | 66.9% | 90.1% | 87.8% | 93.4% | 89.1% | 28.5% | 21% | 91% | 86.2% | 74.1% | 89.1% | 133% | 95.2% | 96.9% | 104% |
| Cc1cccc(NC(=O)c2sc3nc4c(cc3c2N)CCC4)c1C | 36% | 43.7% | 40.1% | 35.6% | 10.8% | 17.7% | -16.5% (active) | 18.6% | 42.7% | 6.68% (active) | 10.6% | 13.8% | 45.5% | 30.6% | -4.81% (active) | 35.1% | 4.77% (active) | 1.33% (active) | 54.8% | 19.1% |
| CCn1cc(C(=O)O)c(=O)c2cc(F)c(N3CCN(S(=O)(=O)c4ccc(OC)c(OC)c4)CC3)cc21 | 99.6% | 95.9% | 102% | 100% | 108% | 91.5% | 90.6% | 105% | 99.5% | 99.3% | 108% | 101% | 93.6% | 103% | 109% | 88.9% | 93.8% | 90.8% | 106% | 44.1% |
| O=C(Nc1ccc(Br)c(Cl)c1)c1cc(F)ccc1O | -9.2% (active) | -23.8% (active) | 9.4% (active) | 0.0415% (active) | 3.85% (active) | -14.4% (active) | 0.474% (active) | 8.88% (active) | 7.91% (active) | 41.5% | 23.5% | 9.59% (active) | -22.8% (active) | -20% (active) | -5.62% (active) | 19.1% | -53.1% (active) | 5.17% (active) | -23.5% (active) | -14.3% (active) |
| Cn1cc(C=O)c2ccccc21 | 96.4% | 95.2% | 97.8% | 95.9% | 104% | 87.6% | 98.3% | 104% | 99.2% | 104% | 111% | 95.4% | 87.9% | 104% | 105% | 101% | 107% | 97.6% | 105% | 103% |
